Calls of active or inactive are those of the source. How the source made its calls: active means hit-call score of the fitted dose curve at least 0.9, where 1 is the maximum; inactive means score below 0.9.

The experiment in a line: ATG_DR4_LXR_CIS: Attagene CIS-FACTORIAL HepG2 Assay for human Liver X Receptor (LXR), DR4 submotif (AID 2282929). As to conditions: HepG2 Attagene DR4 cis-reporter, mRNA transcription; actives raise or lower the signal. Here is the method:
ATG_CIS is a cell-based, multiplexed-readout assay that uses HepG2, a human liver cell line, with measurements taken at 24 hours after chemical dosing in a 24-well plate.ATG_DR4_LXR_CIS is one of 52 assay component(s) measured or calculated from the ATG_CIS assay. It is designed to make measurements of mRNA induction, a form of inducible reporter, as detected with fluorescence intensity signals by Reverse transcription polymerase chain reaction (RT-PCR) and Capillary electrophoresis technology.Data from the assay component ATG_DR4_LXR_CIS was analyzed into 1 assay endpoint. This assay endpoint, ATG_DR4_LXR_CIS, was analyzed with bidirectional fitting relative to DMSO as the negative control and baseline of activity. Using a type of inducible reporter, measures of mRNA for gain or loss-of-signal activity can be used to understand the reporter gene at the transcription factor-level as they relate to the gene NR1H2 and NR1H3. Furthermore, this assay endpoint can be referred to as a primary readout, because this assay has produced multiple assay endpoints where this one serves a reporter gene function. To generalize the intended target to other relatable targets, this assay endpoint is annotated to the nuclear receptor intended target family, where the subfamily is non-steroidal.
Human liver HepG2 cells are transiently transfected with multiple reporter transcription units (MRTUs) in 6-well plates using FuGene 6 reagent (Roche; 3 ml FuGene/1 mg DNA). The MRTU constructs are regulated by a cis-regulating element (promoter). […] A major difference between the CIS and TRANS system is that in CIS activities of endogenous TFs are measured, whereas the TRANS assay evaluates changes in activities of exogenous, chimeric NR-Gal4 proteins. […] At the end of 24 hour incubation, total RNA was isolated using TriZol reagent (Invitrogen). The isolated RNA is then reverse-transcribed using oligo(dT) primer and Mo-MLV reverse transcriptase (Invitrogen) with DNAse I (Ambion) treatment for 30 min. The one-tenth of the produced cDNA was amplified by PCR using Taq DNA polymerase (Invitrogen) and two reporter sequence-specific primers. The PCR products were fluorescently labeled by primer extension with 6-arboxyfluorescein (6-FAM) 5'-labeled reporter sequence-specific primer (2 min at 95 C, 20 s at 68 C and 10 min at 72 C) and these products were digested with 5U of HpaI (New England Biolabs) for 2h at 37 C. The fragments were purified using Qiaquick PCR columns (Qiagen), analyzed on an ABI 3130xL genetic analyzer (Applied Biosystems) with peak positions identified by using a set of X-rhodamine (ROX)-labeled MapMarker1000 molecular weight standards (BioVentures). The raw capillary electrophoresis data was processed using Attagraph software (Attagene).
For `Clc1ccc(Cl)c(Cl)c1`, the result was inactive.
On the same count and under the same terms, the value for `[As]#[In]` was “inactive”.
Same read-out and setting: the value for `c1ccc2c(c1)-c1cccc3cccc-2c13` was “inactive”.
For `CCN(CC)CCO`, the compound was called inactive.
One may read the AC50 as the concentration giving half of the maximal activity seen. Consider `Oc1ccc2ccc3cccc4ccc1c2c34`, for which the AC50 was 11.1 µM (active).
Still for that read-out and setting: the value for `CCC(C)c1ccc(O)cc1` (stereo not given) was 100 µM (active); that for `Brc1ccc(Oc2ccccc2)cc1` was 155 µM (active).
Take `CCN(CC)N=O`: the outcome was inactive.
For `CC(C)COC(=O)c1ccccc1C(=O)OCC(C)C`, the AC50 is 73 µM (active).
For `CCNS(=O)(=O)C(F)(F)C(F)(F)C(F)(F)C(F)(F)C(F)(F)C(F)(F)C(F)(F)C(F)(F)F`, the outcome was inactive.
Turning to `CC(C)(O)c1cnn2c(-c3ccc(F)c(-c4c(F)cccc4C#N)c3)cnc2n1`, the AC50 is 27.5 µM (active).
Still for that read-out and setting: the figure for `O=C(Nc1ccccc1)c1ccccc1I` is 157 µM (active).
Take `O=Cc1ccco1`: the result was inactive.
On the same count and under the same terms, the value for `COC(=O)c1ccccc1N` was “inactive”; that for `CCCCC(CC)COC(=O)c1ccc(C(=O)OCC(CC)CCCC)c(C(=O)OCC(CC)CCCC)c1` (stereo not given) was “inactive”.
For `Clc1ccc(C(c2ccc(Cl)cc2)C(Cl)(Cl)Cl)cc1`, the concentration at half-maximal activity (AC50) was 27.6 µM (active).
As to `CCOc1cccc(C2(N3CCN(c4ccccc4)CC3)CCC(C)CC2)c1` (stereo not given), the compound was classed as inactive.
Still for that read-out and setting: the value for `O=C(N[C@H](c1ccccc1)[C@@H]1CN2CCC1CC2)c1c(Cl)ccc(C(F)(F)F)c1Cl` was “inactive”; that for `Nc1ccc(Cc2ccc(N)cc2)cc1` was “inactive”.
Same read-out and setting: the value for `CCCCCCCCOC(=O)c1ccc(C(=O)OCCCCCCCC)c(C(=O)OCCCCCCCC)c1` was “inactive”.
Still for that read-out and setting: the value for `CN(C)c1ccccc1` was “inactive”; that for `CCCCCCCCCCCCCN1CC(C)OC(C)C1` (stereo not given) was “inactive”; that for `CCCCOC(=O)c1ccccc1C(=O)OCc1ccccc1` was “inactive”.
For `OCCCBr`, the compound was called inactive.
Same read-out and setting: the value for `CS(=O)(=O)NC(=O)c1cc(Oc2ccc(C(F)(F)F)cc2Cl)ccc1[N+](=O)[O-]` was “inactive”.
Same read-out and setting: the entry for `Cc1cccc(N)c1N` is “inactive”.
Same read-out and setting: the value for `O=P(OCCCl)(OCCCl)OCCCl` was “inactive”.
As to `CC(C)(OOC(C)(C)c1ccccc1)c1ccccc1`, the AC50 is 63.9 µM (active).
Consider `Nc1cc(Cl)cc(C(=O)O)c1Cl`, for which the compound was classed as inactive.
The same measure, in the same setting: the entry for `C[N+](C)(C)CC1CO1` (stereo not given) is “inactive”.
`CO[C@@H]1[C@H](OC(=O)NC(=O)CCl)CC[C@]2(CO2)[C@H]1[C@@]1(C)O[C@@H]1CC=C(C)C`: the concentration at half-maximal activity (AC50) is 10.2 µM (active).
On the same count and under the same terms, the figure for `CCOC(=O)[C@]1(c2ccccc2)Oc2ccccc2[C@@H]1N` is 52.4 µM (active).
For the compound `C=CCc1ccc2c(c1)OCO2`, the outcome was inactive.
In the case of `CN(C)C(=O)Nc1ccc(Cl)cc1`, the result was inactive.
Consider `C1=Cc2cccc3cccc1c23`, for which the compound was classed as inactive.
On the same count and under the same terms, the entry for `CNC(=O)Oc1cccc2c1OC(C)(C)C2` is “inactive”.
For the compound `ClC1=C(Cl)[C@]2(Cl)[C@H]3[C@H]([C@@H]4C=C[C@H]3C4)[C@@]1(Cl)C2(Cl)Cl`, the concentration at half-maximal activity (AC50) was 25.9 µM (active).
Turning to `N#CC(Br)(Br)C(N)=O`, the result was inactive.
On the same count and under the same terms, the entry for `CN(C)[C@@H]1C(=O)C(C(N)=O)=C(O)[C@@]2(O)C(=O)C3=C(O)c4c(O)cccc4[C@@](C)(O)[C@H]3C[C@@H]12` is “inactive”; for `CCC12COCN1COC2` it is “inactive”.

The values above are taken from PubChem BioAssay (EPA / NIEHS).
